Data from PubChem BioAssay (NCATS).
Values joined by “and” are separate entries in the source; they are usually repeats but may differ in a detail not shown here. Identical values can stand only once. Results filed as inconclusive are left out. Active and inactive are the calls of the source. Unless noted, calls follow the shape of the dose curve; as a rule, active = well fitted curve in either direction with a large enough effect (not every such curve was filed as active); inconclusive = small, poorly fitted or top-dose-only effect, or another doubt; inactive = flat fitted curve, though single readings scatter.

Columns and labels:
[1] = AP1 Signaling Pathway (AID 357); details: ME-180 AP-1-bla reporter, EGF-induced, beta-lactamase ratio, 5 h; also: % is scaled to controls: 0 for no effect and ±100 for the full control effect
How it was run: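 Titration-series screen for positive or negative modulators of EC50 EGF-induced signaling in ME-180 cells carrying an AP-1-driven beta-lactamase reporter. After 5 hours at 37 degrees Celsius, CCF4 460nm/530nm emission ratio gave %Activity; AC50 values derived.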

[2] = target: Cytochrome P450 1A2 (Homo sapiens) (UniProt P05177); assay: p450-cyp1a2 (AID 410; calls by dose curve; also: potency is read from the fitted curve at half-maximal effect;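 as to activity change, negative = inhibition: -100% = full effect of reference inhibitor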); details: recombinant CYP1A2, luciferin-ME demethylation, luminescence; series mostly up to 57 µM
How it was run: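 20nM CYP1A2, 100uM Luciferin-ME (=Km), 100mM KPO4; cpd 10 min RT; +NADPH regen, 60 min RT; stop/detect 20 min; luminescence. Normalized to furafylline 57 uM = full inhibition.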

[3] = Stat Signaling Pathway (AID 446); details: ME-180 (cervical carcinoma) SIE beta-lactamase reporter, IL-6 stimulated, 5 h;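 also: ME-180 cervical cancer cells given 40 pM IL-6 alongside compound; SIE-controlled beta-lactamase reporter measured as 460/530 nm FRET emission ratio; % is scaled to controls: 0 for no effect and ±100 for the full control effect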
How it was run: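 Normalization used AC90 stimulation (300 pM IL-6) and AC90 inhibition (125 nM pan-JAK inhibitor at 40 pM IL-6). The underlying signal is SIE-driven beta-lactamase in ME-180 cells after 5 h IL-6 exposure with compound.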

[4] = target: Glucocorticoid receptor (Homo sapiens) (UniProt P04150); assay: GR-GFP Redistribution (AID 450;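 active = compounds whose dose series gives a full or clear partial fitted curve of increased nuclear translocation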; also: potency is read from the fitted curve at half-maximal effect); details: U2OS GR-GFP nuclear translocation, laser cytometry, 2 h
[5] = target: Glucocorticoid receptor (Homo sapiens) (UniProt P04150); assay: GR-EFC Redistribution (AID 451; calls by dose curve; also: potency is read from the fitted curve at half-maximal effect); details: CHO-K1 GR-EFC translocation, beta-gal luminescence, 2 h
How it was run: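 CHO-K1 cells stably expressing nuclear-localized β-gal enzyme acceptor and GR fused C-terminally to the enzyme donor fragment; ligand-driven nuclear translocation restores β-gal by complementation. Compounds titrated up to 46 uM final, 2 h at 37 °C; luminescence read.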

[6] = NFAT Signaling Pathway (AID 444); details: Jurkat NFAT-bla M1, carbachol, beta-lactamase ratio, 5 h; at 38 µM (top of the series) unless noted;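 also: carbachol stimulus at about its EC50 of 1 µM final; % is scaled to controls: 0 for no effect and ±100 for the full control effect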
How it was run: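 Jurkat cells carrying an NFAT-driven β-lactamase reporter and co-transfected muscarinic M1 receptor were treated with compound plus carbachol (1 uM final, an EC50 level) for 5 h at 37 °C. CCF4 loading followed for 1 h at RT; 460/530 nm ratio gave %activity.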

[7] = target: Mitogen-activated protein kinase 10 (Mus musculus) (UniProt Q61831); assay: JNK3 AlphaScreen Assay (AID 530); details: JNK3 lysate, c-Jun phosphorylation; series mostly up to 57.1 µM;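 also: kinase came from lysate of stimulated human HepG2 cells; signal reports phosphorylation of biotinylated GST-cJun 1-79 at Ser73 with 10 µM ATP; % is scaled to controls: 0 for no effect and ±100 for the full control effect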
How it was run: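 Biotinylated GST-cJun(1-79) served as substrate for JNK3 in HepG2 lysates stimulated with IL-1beta and TNF-alpha. ATP was 10 uM final, pH 7.6. Ser73 phosphorylation was quantified by AlphaScreen (680 nm excitation).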

[8] = Cell Viability - BJ (AID 421; calls by dose curve;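 also: potency is read from the fitted curve at half-maximal effect; cells exposed to compound for 40 hours at 37 °C before readout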); details: BJ fibroblast viability, qHTS
How it was run: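 Normal human BJ foreskin fibroblasts, 1500/well in complete medium, treated 40 hr at 37 °C. Cellular ATP by CellTiter-Glo luminescence; normalized to DMSO and 100 uM tamoxifen, AC50 from Hill fit.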

[9] = Cell Viability - Jurkat (AID 426;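 active = dose-dependent loss of cell ATP signal giving a full or clear fitted curve, ranked by lower potency value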; also: potency is read from the fitted curve at half-maximal effect); details: qHTS
How it was run: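 Luminescent ATP read-out (CellTiter-Glo, 20 min at room temperature) after 40 hr compound exposure at 37 °C of Jurkat E6-1 cells, 5000/well. Decreased ATP taken as cytotoxicity; AC50 from standard Hill equation.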

[10] = Cell Viability - Hek293 (AID 427;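 active = compounds whose dose-response curve shows a full or clear partial loss of cell viability, called from curve shape rather than a numeric limit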;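 also: potency is read from the fitted curve at half-maximal effect; cells exposed to compound for 40 hours at 37 °C before reading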); details: qHTS
How it was run: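 HEK293 cells in complete medium were exposed to compound for 40 hr at 37 °C, then cellular ATP was read by CellTiter-Glo luminescence. Data were normalized to DMSO (basal) and 100 uM tamoxifen (100% inhibition), and AC50 came from Hill fits.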

[11] = Cell Viability - HepG2 (AID 433; calls by dose curve;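 also: potency is read from the fitted curve at half-maximal effect; potency for ATP loss meaning cytotoxicity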); details: qHTS
How it was run: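 HepG2 cells, 1500 per well, treated 40 hr at 37 °C in complete medium; viability from intracellular ATP by CellTiter-Glo luminescence. Normalized to DMSO and 100 uM tamoxifen; AC50 from Hill fit of qHTS concentration-response.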

[12] = Cell Viability - MRC5 (AID 434; calls by dose curve;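 also: potency is read from the fitted curve at half-maximal effect; potency reflects cytotoxicity seen as loss of intracellular ATP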); details: MRC5 lung fibroblast viability, qHTS
How it was run: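 Decrease in intracellular ATP, quantified by luciferase light output, reflects compound toxicity toward MRC5 cells exposed for 40 hr in complete culture medium. Concentration-response curves, scaled between DMSO and 100 uM tamoxifen, gave AC50 values.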

[13] = Cell Viability - SK-N-SH (AID 435; calls by dose curve; also: potency is read from the fitted curve at half-maximal effect); details: SK-N-SH neuroblastoma cell viability qHTS
How it was run: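 SK-N-SH neuroblastoma cells (1500/well) treated 40 h at 37 °C in complete medium; viability read as cellular ATP by CellTiter-Glo luminescence. Normalized to DMSO and 100 uM tamoxifen; AC50 from Hill fits of qHTS concentration-response.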

[14] = Cell Viability - N2a (AID 540; active = well fitted curve in the direction sought with a large enough effect; an effect the other way counts as inactive or inconclusive;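 also: plate controls were DMSO alone for no effect and tamoxifen control for full effect; nearly all actives have a fitted effect of over 45% in size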); details: N2a mouse neuroblastoma cell viability; activity change, negative = cytotoxicity: at 92.2 µM (top of the series)
How it was run: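 N2a mouse neuroblastoma, 1500 cells/well, 5 hr settle; compound 40 hr, 37 °C; CellTiter-Glo 20 min RT; luminescence; Hill-fit AC50.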

[15] = Cell Viability - NIH 3T3 (AID 541; active = well fitted curve in the direction sought with a large enough effect; an effect the other way counts as inactive or inconclusive;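 also: plate controls were DMSO alone for no effect and tamoxifen positive control for full effect; nearly all actives have a fitted effect of over 25% in size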); details: NIH 3T3 cell viability, qHTS; activity change, negative = cytotoxicity: at 92.2 µM (top of the series)
How it was run: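 qHTS format; 40 hr compound exposure, 37 °C; CellTiter-Glo luminescence (cellular ATP) read-out after 20 min at RT. Decrease in ATP = cytotoxicity; AC50 from standard Hill fit.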

[16] = Cell Viability - HUV-EC-C (AID 542; active = well fitted curve in the direction sought with a large enough effect; an effect the other way counts as inactive or inconclusive; also: % is scaled to controls: 0 for no effect and ±100 for the full control effect; nearly all actives have a fitted effect of over 35% in size); details: HUV-EC-C endothelial cell viability, qHTS; series mostly up to 92.2 µM
How it was run: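 Luminescent ATP read-out (CellTiter-Glo, 20 min room temperature) after 40 hr compound treatment of HUV-EC-C cells at 37 °C. Concentration-response data fitted with the standard Hill equation to give AC50; tamoxifen and doxorubicin served as positive controls.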

[17] = Cell Viability - H-4-II-E (AID 543; active = well fitted curve in the direction sought with a large enough effect; an effect the other way counts as inactive or inconclusive; also: % is scaled to controls: 0 for no effect and ±100 for the full control effect; nearly all actives have a fitted effect of over 35% in size); details: H-4-II-E rat hepatoma viability; series mostly up to 92.2 µM
How it was run: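 qHTS, rat hepatoma H-4-II-E, 1500 cells/well; 40 hr compound exposure, 37 °C; CellTiter-Glo ATP luminescence after 20 min RT; AC50 by standard Hill fit.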

[18] = Cell Viability - SH-SY5Y (AID 544; active = well fitted curve in the direction sought with a large enough effect; an effect the other way counts as inactive or inconclusive;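 also: 0% = DMSO alone and -100% = 100 µM tamoxifen; nearly all actives have a fitted effect of over 55% in size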); details: SH-SY5Y neuroblastoma cell viability; viability change, negative = cytotoxic: at 92.2 µM (top of the series)
How it was run: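 SH-SY5Y, 1500 cells/well, 5 hr pre-incubation 37 °C; cpd 40 hr 37 °C; CellTiter-Glo 20 min RT; luminescence (ATP) read. qHTS concentration-response, Hill fit → AC50. Tamoxifen, doxorubicin as positive controls.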

[19] = Cell Viability - Renal Proximal Tubule (AID 545; active = well fitted curve in the direction sought with a large enough effect; an effect the other way counts as inactive or inconclusive;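 also: 0% = DMSO only and -100% = 100 µM tamoxifen; nearly all actives have a fitted effect of over 40% in size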); details: renal proximal tubule cells viability, primary cells of rat origin; activity change, negative = cytotoxicity: at 91.7 µM (top of the series)
How it was run: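 Rat renal proximal tubule primary cells, 1000/well, exposed to compounds for 40 hr at 37 °C in complete medium; cellular ATP read by CellTiter-Glo luminescence. AC50 from concentration-response fitted with standard Hill equation.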

Sequence of Cytochrome P450 1A2 (Homo sapiens) (P05177 whole entry, looked up): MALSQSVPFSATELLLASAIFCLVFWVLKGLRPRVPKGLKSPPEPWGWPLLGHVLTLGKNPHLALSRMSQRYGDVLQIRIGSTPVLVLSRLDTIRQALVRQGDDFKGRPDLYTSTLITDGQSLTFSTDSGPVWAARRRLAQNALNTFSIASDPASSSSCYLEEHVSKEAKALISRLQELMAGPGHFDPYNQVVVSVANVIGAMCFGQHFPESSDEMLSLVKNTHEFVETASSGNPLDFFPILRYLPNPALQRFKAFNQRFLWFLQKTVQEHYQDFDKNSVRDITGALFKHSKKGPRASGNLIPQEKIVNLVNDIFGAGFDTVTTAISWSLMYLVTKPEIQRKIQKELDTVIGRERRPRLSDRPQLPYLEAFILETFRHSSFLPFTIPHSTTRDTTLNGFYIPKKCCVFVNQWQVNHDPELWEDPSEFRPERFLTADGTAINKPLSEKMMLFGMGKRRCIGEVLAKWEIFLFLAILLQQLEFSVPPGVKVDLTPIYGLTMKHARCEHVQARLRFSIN
Sequence of Glucocorticoid receptor (Homo sapiens) (P04150 whole entry, looked up, the tested form may be a part): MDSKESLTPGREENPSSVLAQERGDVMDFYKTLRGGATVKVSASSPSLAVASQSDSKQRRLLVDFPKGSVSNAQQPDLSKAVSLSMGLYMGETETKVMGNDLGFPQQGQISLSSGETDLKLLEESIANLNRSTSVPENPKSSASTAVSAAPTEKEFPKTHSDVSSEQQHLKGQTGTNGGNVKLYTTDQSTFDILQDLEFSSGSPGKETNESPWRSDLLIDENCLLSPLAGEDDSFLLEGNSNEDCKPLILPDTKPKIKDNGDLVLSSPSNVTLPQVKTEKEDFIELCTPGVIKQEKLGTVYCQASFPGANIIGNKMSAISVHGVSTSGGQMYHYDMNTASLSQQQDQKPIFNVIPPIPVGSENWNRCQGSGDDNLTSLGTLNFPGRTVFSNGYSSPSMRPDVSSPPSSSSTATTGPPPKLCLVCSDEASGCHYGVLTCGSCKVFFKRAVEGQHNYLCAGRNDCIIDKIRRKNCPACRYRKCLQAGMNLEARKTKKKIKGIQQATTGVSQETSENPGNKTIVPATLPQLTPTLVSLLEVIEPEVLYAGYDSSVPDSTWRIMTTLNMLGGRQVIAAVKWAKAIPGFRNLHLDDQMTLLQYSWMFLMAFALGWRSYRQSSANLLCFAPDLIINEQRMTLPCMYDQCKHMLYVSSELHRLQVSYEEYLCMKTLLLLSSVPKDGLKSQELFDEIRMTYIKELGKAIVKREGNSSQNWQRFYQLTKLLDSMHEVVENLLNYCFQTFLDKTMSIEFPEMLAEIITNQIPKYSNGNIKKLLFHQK

O=c1[nH]c2ccccc2n1CCCN1CCN(C(c2ccccc2)c2ccccc2)CC1
active: Potency [2] 25.1 µM
inactive: activity change, negative = inhibition ([1]; at 17.2 µM (top of the series)) -6.95% | activity change, negative = inhibition ([1]; at 38 µM (top of the series)) -17.6% | activity, negative = inhibition ([3]; at 17.2 µM (top of the series)) -2.06% | Potency [4] > 46 µM and > 20.6 µM | Potency [5] > 46 µM

N#C/C(=C\c1ccc(O)c(O)c1)C(=O)NCc1ccccc1
active: Potency [2] 12.6 µM and 7.94 µM
inactive: activity change, negative = inhibition ([1]; at 38 µM (top of the series)) -8.08% | activity change, negative = inhibition [6] -14.7% | activity, negative = inhibition ([3]; at 38 µM (top of the series)) -18.4% | Potency [4] > 46 µM | Potency [5] > 46 µM | Potency [7]

N#C/C(=C\c1ccc(O)c(O)c1)C(=O)c1ccc(O)c(O)c1
active: Potency [2] 31.6 µM
inactive: activity change, negative = inhibition ([1]; at 38 µM (top of the series)) -8.79% | activity change, negative = inhibition [6] -9.14% | Potency [4] > 46 µM | Potency [5] > 46 µM

O=c1[nH]c2cc(C(F)(F)F)ccc2n1-c1cc(C(F)(F)F)ccc1O
inactive: activity change, negative = inhibition ([1]; at 38 µM (top of the series)) -14.9% | activity change, negative = inhibition [6] 7.55% | Potency [4] > 46 µM | Potency [5] > 46 µM

NCCCS(=O)(=O)O
inactive: activity change, negative = inhibition ([1]; at 38 µM (top of the series)) -1.95% | Potency [2] | activity change, negative = inhibition [6] 29% | activity, negative = inhibition ([3]; at 38 µM (top of the series)) -2.17% | Potency [4] > 46 µM | Potency [5] > 46 µM | Potency [7]

c1ccc(-c2ccccn2)nc1
active: Potency [2] 25.1 µM
inactive: activity change, negative = inhibition ([1]; at 38 µM (top of the series)) 11.7% | activity change, negative = inhibition [6] -2.98% | activity, negative = inhibition ([3]; at 38 µM (top of the series)) 6.11% | Potency [4] > 46 µM | Potency [5] > 46 µM | Potency [7]

N=C(N)SCCc1ccc(CCSC(=N)N)cc1
inactive: activity change, negative = inhibition ([1]; at 38 µM (top of the series)) 14.8% | Potency [2] | Potency [4] > 46 µM | Potency [5] > 46 µM | Potency [7]

Cc1cc(NC(=O)Nc2ccc3c(ccn3C)c2)sn1
active: Potency [2] 10 µM and 5.01 µM
inactive: activity change, negative = inhibition ([1]; at 38 µM (top of the series)) -21.3% | activity change, negative = inhibition [6] 10.3% | Potency [4] > 46 µM | Potency [5] > 46 µM

CC1(C)S[C@@H]2[C@H](NC(=O)[C@H](N)c3ccccc3)C(=O)N2[C@H]1C(=O)O
inactive: activity change, negative = inhibition ([1]; at 17.2 µM (top of the series)) 6.1% | Potency [8] > 92 µM | Potency [9] > 92 µM | Potency [10] > 92 µM | Potency [11] > 92 µM | Potency [12] > 92 µM | Potency [13] > 92 µM | activity change, negative = inhibition [6] 3.92% [at 17.2 µM] | activity, negative = inhibition ([3]; at 17.2 µM (top of the series)) 1.21% | Potency [7] | Potency [14] | Potency [15] | Potency [16] | Potency [17] | Potency [18] | activity change, negative = cytotoxicity [19] -5.39%
